Among all 100,000 compounds or so, about 770 (0.77%) were called active. The sample holds actives, similar compounds and a random draw of the others, so the mix is not that of the screen. Unmarked numbers belong to inactive results. Rule as the data show it: active = inhibition above about 50%; inactive = the rest.
Target: Gag-Pol polyprotein (Human immunodeficiency virus type 1 group M subtype B (isolate HXB2)) (UniProt P04585)
Experiment: RNase H inhibition, HIV 1 Gag Pol polyprotein, FRET biochemical assay, screening (AID 372)
Details: HIV-1 RT RNase H, FRET RNA/DNA substrate fluorescence; at 10 µM; stronger effect = higher value

Question: For `Cc1ccc(C2c3c(c4ccccc4oc3=O)Oc3c2c(=O)oc2ccccc32)cc1`, which inhibition is on record?
Answer: Its inhibition is 11%.

Question: With `O=C1NC(=O)N(c2cccc(Br)c2)C(=O)/C1=C/c1ccco1` as the compound, how does the inhibition read?
Answer: Its inhibition is 19%.

Question: With `O=C1NC(=S)NC(=O)C1=Cc1ccccc1OS(=O)(=O)c1ccc2ccccc2c1` as the compound, how does the inhibition read?
Answer: Its inhibition is 21%.

Question: For `Cc1cc(C=C2C(=O)NC(=O)NC2=O)c(C)n1-c1ccc(Br)cc1`, which inhibition is on record?
Answer: Its inhibition is 9%.

Question: For `C=CCN1C(=O)NC(=O)/C(=C/c2ccc(-c3cc([N+](=O)[O-])ccc3Cl)o2)C1=O`, which inhibition is on record?
Answer: The inhibition was 22%.

Question: With `C=CCN1C(=O)/C(=C\c2ccc(C)o2)C(=O)NC1=S` as the compound, how does the inhibition read?
Answer: Its inhibition is 13%.

Question: For `Cc1ccc(OCCn2cc(/C=C3/C(=O)NC(=O)N(Cc4ccco4)C3=O)c3ccccc32)cc1`, which inhibition is on record?
Answer: The inhibition was 52% (active).

Question: `Cc1ccc(C)c(N2CCN(Cc3ccccc3Br)CC2)c1` was tested. Which inhibition did it give?
Answer: Its inhibition is 6%.

Question: How did the inhibition turn out when `O=C1NC(=S)NC(=O)C1=Cc1ccc(-c2ccc(Cl)c(Cl)c2)o1` was run?
Answer: The inhibition was 0%.

Question: How did the inhibition turn out when `CN1C(=O)C(Cc2c[nH]c3ccccc23)C(=O)N(C)C1=O` was run?
Answer: Its inhibition is 0%.

Question: How did the inhibition turn out when `CCN(CC)C(=O)c1ccc(NC(C)=O)cc1` was run?
Answer: The inhibition was 9%.

Question: How did the inhibition turn out when `COc1ccc(OCC(=O)Nc2ccc(Br)cc2C(=O)c2ccccc2)cc1` was run?
Answer: The inhibition was 51% (active).

Question: For `Cc1ccc(-c2ccc(C=C3C(=O)NC(=S)NC3=O)o2)cc1[N+](=O)[O-]`, which inhibition is on record?
Answer: Its inhibition is 62% (active).

Question: Which inhibition does the source give for `Cc1cc(-c2ccc(C=C3C(=O)NC(=O)NC3=O)o2)ccc1[N+](=O)[O-]` here?
Answer: The inhibition was 67% (active).

Question: How did the inhibition turn out when `O=C1NC(=O)C(=Cc2cccn2-c2ccc(Br)cc2)C(=O)N1` was run?
Answer: The inhibition was 50% (active).

Question: With `O=[N+]([O-])c1ccc(N2CCCC2)c(F)c1Br` as the compound, how does the inhibition read?
Answer: The inhibition was 34%.

Question: With `FC(F)(F)c1ccc(CN2CCN(c3cccc(Cl)c3)CC2)cc1` as the compound, how does the inhibition read?
Answer: The inhibition was 12%.

Question: Which inhibition does the source give for `N#CC(C#N)=Cc1ccc(Cl)cc1Cl` here?
Answer: The inhibition was 3%.

Question: For `COc1cc(/C=C(\C)[N+](=O)[O-])cc(OC)c1OC`, which inhibition is on record?
Answer: Its inhibition is 4%.

Question: For `Cc1ccc(-c2ccc(C=C3C(=O)NC(=S)NC3=O)o2)c(Br)c1`, which inhibition is on record?
Answer: The inhibition was 36%.

Question: How did the inhibition turn out when `CC(=O)OC1CCC2(C)C(=CCC3C4C/C(=C\c5ccc([N+](=O)[O-])cc5)C(=O)C4(C)CCC32)C1` (centres undefined) was run?
Answer: Its inhibition is 9%.

Question: `Cc1ccccc1-n1c(/C=C/c2ccc(Br)cc2)nc2ccccc2c1=O` was tested. Which inhibition did it give?
Answer: Its inhibition is 3%.

Question: How did the inhibition turn out when `O=C(Nc1ccc(Cl)cc1C(=O)c1ccccc1)c1ccc([N+](=O)[O-])cc1` was run?
Answer: Its inhibition is 16%.

Question: Which inhibition does the source give for `Cc1ccc(C)c(COc2cc(C)cc3oc(=O)c4c(c23)CCC4)c1` here?
Answer: The inhibition was 0%.

Source: PubChem BioAssay AID372 (MTDP, 2006)
